Molecules are shown by their SMILES. Several values for one entry are separate records, joined by “and”; a condition that tells them apart may be missing. Identical values can stand only once. Inconclusive results are not listed. Unmarked numbers belong to inactive results. The call rests on the fitted dose curve; in most records, active means well fitted inhibition curve with a large enough effect; inconclusive means small, poorly fitted or top-dose-only effect; inactive means flat fitted curve, though single readings scatter. Where a SMILES comes first, the peptide text is derived from it. Bridges are numbered along the chain shown (N, C = ends). [ ]: non-standard residue; d: D form. The star is where a group is joined. ξ: configuration not given here. d(aThr) = C[C@@H](O)[C@@H](N)C(=O)O; ξThr(3R) = C[C@@H](O)C(N)C(=O)O; X3 = CC[C@@H](C)CCCCC(=O)*; dDab = NCC[C@@H](N)C(=O)O
On the % scale 0 is the no-effect control and ±100 the full control effect.

The experiment relates to KB-3-1. The experiment can be described thus: Cytotoxic Profiling of Annotated Libraries Using Quantitative High-Throughput Screening (AID 1296008). Further: nearly all actives have a fitted effect of over 60% in size. To be noted: Five cell lines viability, CellTiter-Glo ATP luminescence, 48-72 h; max response: hits give low values. In outline:
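Cells exposed to compounds for 48 or 72 hr at 37 degrees Celsius. Viability read as ATP-coupled luminescence with CellTiter-Glo after 10 min at room temperature.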
For orientation: Cellular ATP, detected with luciferase, serves as a proxy for viable cell number.
In the case of `CCN(CC)CCOC[C@H]1O[C@@H](O)[C@H](OCCN(CC)CC)[C@@H](O)[C@@H]1O`, the max response was 8.48%. As to `C[C@@H]1C[C@H]2[C@@H]3CCC4=CC(=O)C=C[C@]4(C)[C@@]3(F)[C@@H](O)C[C@]2(C)[C@@]1(O)C(=O)COC(=O)c1cccc(S(=O)(=O)O)c1`, the max response is 21.4%.

As to `COC(=O)[C@H]1[C@H]2C[C@@H]3c4[nH]c5cc(OC)ccc5c4CCN3C[C@H]2C[C@H](OC)[C@@H]1OC`, the max response is 14.2%.

Regarding `O=C1CC[C@@H](C(=O)N[C@H]2C[C@@H]2c2ccccc2)N1`, the max response was -13%. As to `NC(=O)c1cc[n+](CC2=C(C(=O)O)N3C(=O)[C@@H](NC(=O)C(c4ccccc4)S(=O)(=O)[O-])[C@H]3SC2)cc1` (some centres undefined), the max response is 1.04%.

On to `CC(C)C[C@@H](NC(=O)[C@@H](O)[C@H](N)Cc1ccccc1)C(=O)O`, for which the max response was 11%. The same measure for `CC[C@H](C)[C@@H]1NC(=O)[C@H](Cc2ccc(O)cc2)NC(=O)[C@@H](N)CSSC[C@@H](C(=O)N2CCC[C@H]2C(=O)N[C@@H](CC(C)C)C(=O)NCC(N)=O)NC(=O)[C@H](CC(N)=O)NC(=O)[C@H](CCC(N)=O)NC1=O`: 3.76%; for `C[C@@H](O)[C@H]1C(=O)N2C(C(=O)[O-])=C(SC3Cn4cnc[n+]4C3)[C@H](C)[C@H]12` (some centres undefined): 1.34%. The same measure for `C=CC1=C(C(=O)O)N2C(=O)[C@@H](NC(=O)/C(=N\O)c3csc(N)n3)[C@H]2SC1` (stereo in doubt): 5.78% and -12.7%; for `O=C[C@H](O)[C@@H](O)[C@@H](O)[C@H](O)CO`: -13.6%.

Turning to `CO/N=C(\C(=O)N[C@@H]1C(=O)N2C(C(=O)O)=CCS[C@H]12)c1csc(N)n1`, the max response was 1.16%. The same measure for `CC[C@@H](C)CCCCC(=O)N[C@H](CCN)C(=O)N[C@@H](C(=O)N[C@H](CCN)C(=O)N[C@@H]1CCNC(=O)C([C@@H](C)O)NC(=O)[C@@H](CCN)NC(=O)[C@@H](CCN)NC(=O)[C@@H](CC(C)C)NC(=O)[C@@H](Cc2ccccc2)NC(=O)[C@@H](CCN)NC1=O)[C@@H](C)O` (stereo partly drawn) (X3-[dDab][d(aThr)][dDab][dDab][dDab][dF][dL][dDab][dDab][ξThr(3R)]; lactam 4-C): 15.7%; for `C[C@@H]1C[C@H]2[C@@H]3C[C@H](F)C4=CC(=O)C=C[C@]4(C)[C@@]3(Cl)[C@@H](O)C[C@]2(C)[C@H]1C(=O)COC(=O)C(C)(C)C`: 41.6%.

Take `C=CC[N@@+]12CC[C@@]34c5ccccc5N5/C=C6/[C@H]7C[C@H]8[C@@]9(CC[N@@+]8(CC=C)C/C7=C/CO)c7ccccc7N(/C=C(/[C@@H](C[C@@H]31)/C(=C\CO)C2)[C@H]54)[C@@H]69`: the max response is 19.7%.
